Screening data from PubChem BioAssay.
Compounds with a hit are over-represented: about 12% of the library has one in this group of screens.
Sm TGR block = S. mansoni TGR enzyme inhibition; AID 485364; Potency, µM (titrated, usually from 114 µM), for inactives: top-dose activity change, negative = inhibition, actives largely listed as inhibitors; purified TGR, DTNB reduction, TNB absorbance 405 nm; actives 3% (n = 360,000); Q962Y6; note: % is set by controls: 0 for no effect and ±100 for the full control effect; nearly all actives have a fitted effect of over 60% in size
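Kinetic colorimetric format: TGR-catalysed, NADPH-driven DTNB reduction monitored via TNB absorbance. Enzyme dispensed at 20 nM; compound exposure 15 min at room temperature before reaction start.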
AmpC detergent = blocks E. coli AmpC beta-lactamase in detergent assay | P00811 | AmpC hydrolysis of nitrocefin, absorbance 480 nm, 0.01% Triton | Potency, µM (doses to about 114 µM), for the others: at the highest dose activity change, negative = inhibition, usual class: inhibitors | actives 0.041% (n = 370,000) | AID 485294;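 note: 0% = no-compound wells and -100% = no-enzyme wells; nearly all actives have a fitted effect of over 25% in size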
Target sequence (P00811 whole entry, looked up): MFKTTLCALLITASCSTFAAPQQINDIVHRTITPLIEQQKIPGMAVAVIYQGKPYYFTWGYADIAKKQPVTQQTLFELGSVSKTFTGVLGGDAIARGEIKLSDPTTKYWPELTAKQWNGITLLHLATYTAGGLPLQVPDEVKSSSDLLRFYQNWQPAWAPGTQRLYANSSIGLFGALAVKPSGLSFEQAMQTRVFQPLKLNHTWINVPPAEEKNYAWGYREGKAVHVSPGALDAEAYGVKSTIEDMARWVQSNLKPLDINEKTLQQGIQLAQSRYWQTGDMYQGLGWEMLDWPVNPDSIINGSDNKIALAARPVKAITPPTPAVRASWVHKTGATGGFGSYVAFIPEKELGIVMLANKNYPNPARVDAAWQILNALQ
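AmpC (5.3 nM in the dispensed reagent) in 20 mM phosphate pH 7.0 with 0.01% (detergent screen) or 0.0001% Triton X-100 was preincubated with compounds for 15 min at room temperature. Nitrocefin was then added from an 800 uM solution, and hydrolysis was followed at 480 nm.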
AmpC inh no detg = inhibitors of E. coli AmpC beta-lactamase without detergent. AmpC nitrocefin hydrolysis, absorbance 480 nm, 0.0001% Triton. actives 0.52% (n = 330,000). Potency, µM (series often up to 57.1 µM), inactives show at the top dose activity change, negative = inhibition, usual class: inhibitors;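 note: plate controls were no compound for no effect and no enzyme for full effect; nearly all actives have a fitted effect of over 20% in size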
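AmpC (5.3 nM in the dispensed reagent) in 20 mM phosphate pH 7.0 with 0.01% (detergent screen) or 0.0001% Triton X-100 was preincubated with compounds for 15 min at room temperature. Nitrocefin was then added from an 800 uM solution, and hydrolysis was followed at 480 nm.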
Pf growth 48h = inhibits P. falciparum growth in the first generation, 48 h. P. falciparum luciferase growth in erythrocytes, 48 h. Potency, µM (series often up to 28.7 µM), for inactives: at the top dose activity change, negative = inhibition, hits mostly inhibitors. actives 5.9% (n = 310,000); note: % is set by controls: 0 for no effect and ±100 for the full control effect
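Parasite viability was followed by luminescence of a genomically integrated firefly luciferase. Cultures held 0.1% parasitemia at 2% hematocrit (final), incubated under 5% CO2 at 37 C.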
SARS PLpro yeast = SARS-CoV PLP inhibition in yeast; S. cerevisiae expressing SARS-CoV PLpro, growth rescue; Potency, µM (highest dose often 32.9 µM), inactives show at the top dose activity, positive = growth rescue, hits mostly activators; actives 0.19% (n = 330,000); calls by dose curve; note: 0% is about no effect; nearly all actives have a fitted effect of over 55% in size
Pf growth 96h = inhibits malaria parasite growth, 96 h; actives 6.9% (n = 320,000); Potency, µM (doses to about 28.7 µM), inactives show at the top dose activity change, negative = inhibition, usual class: inhibitors; AID 504834; P. falciparum luciferase reporter growth, 96 h; note: % is set by controls: 0 for no effect and ±100 for the full control effect
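Cell-based qHTS: luciferase-tagged P. falciparum in erythrocytes (2% hematocrit, 0.05% parasitemia final) incubated with compounds for 96 hours, 37 C, 5% CO2; luciferase detection reagent then added and luminescence measured.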
Active calls of the source: *; ? = inconclusive; nt = no result given; [ ] = remark or other dose. Unless noted, calls come from the whole dose curve; as a rule, active = well fitted curve in the direction sought with a large enough effect; inconclusive = small, poorly fitted or top-dose-only effect, or another doubt; inactive = no such curve, though single readings can be large; an effect the other way counts as inactive or inconclusive. Potency is the fitted concentration of half-maximal effect.

SMILES	Sm TGR block	AmpC detergent	AmpC inh no detg	Pf growth 48h	SARS PLpro yeast	Pf growth 96h
CSc1cccc(NC(=O)CC2Oc3ccccc3NC2=O)c1 (stereo not given)	4.7%	-12.2%	-42.9%	17.0%	0.8%	24.0%
O=C(Nc1ccc(Cl)cc1)ON=C1CCCC1	9.4%	-13.2%	-15.8%	11.7µM*	-89.4%	?
O=C(N/N=C/c1ccoc1)c1ccc(Cl)cc1	44.7µM*	7.1%	31.8%	2.62µM*	1.6%	?
COc1ccc(C(CCN2CCCCC2)c2c(O)cc(OC)cc2OC)cc1 (stereo not given)	39.8µM*	2.5%	-0.9%	0.657µM*	0.5%	0.465µM*
O=[N+]([O-])c1ccc2c(c1)nc1n2CCN(c2ccccc2)C1	28.2µM*	1.3%	-38.2%	?	-2.5%	?
CCNc1ccc(Br)cc(C(=O)/C=C/c2ccc3c(c2)OCO3)c1=O	?	?	-52.3%	17.4%	-8.3%	?
Cc1oc(/C=N/NS(=O)(=O)c2ccccc2)cc1Br	0.112µM*	-1.6%	-7.8%	-8.3%	-19.9%	?
C#CCOCCOCCOCCNc1nc(N2CCN(C(=O)[C@H](CCCCN)n3cc(CN)nn3)CC2)nc(N2CCN(C(=O)[C@H](CCCCN)n3cc(CN)nn3)CC2)n1	nt	nt	11.3%	nt	4.2%	nt
Cc1ccc(S(=O)(=O)NCC(=O)N(CC(=O)NCc2ccco2)Cc2cccs2)cc1	-35.6%	-8.0%	-15.4%	3.9%	1.4%	-1.1%
CC1CN(C2=NC(=O)/C(=C3/C(=O)N(Cc4ccc(F)cc4)c4ccccc43)S2)CC(C)O1 (stereo not given)	-5.6%	-2.8%	-9.6%	?	1.3%	5.86µM*
COc1ccc(S(=O)(=O)NCC(=O)N(CC(=O)NCc2ccco2)Cc2ccccc2)cc1	-1.1%	-1.1%	-26.2%	-6.0%	0.8%	9.7%
COc1ccc(CN(C)C(C)C(=O)Nc2ccc(S(=O)(=O)N3CCOCC3)cc2)c(OC)c1 (stereo not given)	-18.5%	-9.5%	105.7%	?	-0.3%	?
CCN(c1cccc(C)c1)S(=O)(=O)c1ccc(-c2cc(C)no2)s1	5.6%	-2.2%	-0.8%	?	-2.3%	11.7µM*
Oc1ccc(C(c2nnnn2C2CCCC2)N2CCc3ccccc3C2)cc1 (stereo not given)	3.16µM*	2.7%	-44.7%	?	-2.7%	nt
CC1=CC(C)(C)N(C(=O)c2ccc(F)cc2)c2cc3c(cc21)OCO3	0.0%	0.1%	-39.5%	11.7µM*	-32.2%	-18.4%
CC(C)NC(=S)NC(c1ccccc1)(c1ccccc1)c1ccccc1	7.5%	-12.8%	-9.7%	6.57µM*	2.3%	8.28µM*
Cc1ccc(NC(=O)C2C(c3ccccc3)C2(Cl)Cl)c(C)c1 (stereo not given)	-9.2%	-1.0%	28.2µM*	-1.2%	-26.8%	nt
CCN(CC)C(=O)CSC1=C(C#N)C(c2ccco2)C(C(=O)OCCOC)=C(C)N1 (stereo not given)	-26.3%	6.9%	67.8%	?	5.8%	?
CNS(=O)(=O)c1cccc(C(=O)OCC(=O)NC2CCCC(C)C2C)c1 (stereo not given)	nt	nt	-12.3%	nt	-11.6%	nt
COc1ccccc1NC(=O)N1CCCC(c2nc3c(nnn3Cc3ccc(C)cc3)c(=O)[nH]2)C1 (stereo not given)	4.4%	-11.0%	78.7%	9.28µM*	15.3%	-6.1%
Cc1cc(/C=C(/C#N)C(=O)Nc2ccccc2)c(C)n1-c1cccnc1	-24.8%	-0.9%	-4.1%	79.5%	4.2%	?
CCCOc1ccc(NC(=O)CC2C(=O)N(c3ccc(Cl)cc3)C(=O)N2CCc2ccncc2)cc1 (stereo not given)	5.4%	21.2%	nt	nt	nt	nt
O=C(Nc1ccc(N2CCOCC2)cc1)c1nc2ccccc2s1	-0.5%	3.8%	-15.4%	-26.1%	-3.5%	226.9%
O=C(CN(Cc1ccc2c(c1)OCO2)C(=O)CNS(=O)(=O)c1ccccc1)NCc1ccco1	-17.7%	1.6%	-9.3%	20.1%	1.5%	2.33µM*
CCOc1cc(/C=C2\SC(=O)N(c3ccc(O)cc3)C2=O)ccc1O	-7.6%	-4.9%	10µM*	-1.6%	0.3%	1.5%
CC(C)C(c1nnnn1C1CCCCC1)N1CCc2ccccc21 (stereo not given)	-12.9%	?	-5.3%	11.7µM*	5.3%	nt
